PLAP act – PLAP enzyme activators, biochemical, luminescence, HTS; Alkaline phosphatase, placental type (Homo sapiens), P05187; purified PLAP enzyme, luminescent substrate read-out; stronger effect = higher value; activation fold at 20 µM; 96,000 tested, 1.2% active; AID 696, 2007; in the data active = activation fold above about 2
CYP2C19 activ – human CYP2C19 activators, primary screen, biochemical, luminescence | Cytochrome P450 2C19 (Homo sapiens), P33261 | recombinant CYP2C19, luciferin-H EGE luminescence; stronger effect = higher value; 0 = fully inhibited enzyme, 1 = untreated enzyme | activation factor at 5 µM | 96,000 tested, under 10 active;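 active = activation factor of at least 2 at 5 µM in the primary screen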
CYP2C9 inhib – blockers of cytochrome P450 2C9 activity – biochemical, luminescence, ADME assay, primary screen; CYP2C9 Supersomes, luciferin-H conversion; inhibition, % at 5 µM; P11712; 96,000 tested, 20% active;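 active = blocking of liver enzyme CYP2C9 beyond about 50% at 5 µM, limit read from the data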
Target sequence (P11712 whole entry, looked up): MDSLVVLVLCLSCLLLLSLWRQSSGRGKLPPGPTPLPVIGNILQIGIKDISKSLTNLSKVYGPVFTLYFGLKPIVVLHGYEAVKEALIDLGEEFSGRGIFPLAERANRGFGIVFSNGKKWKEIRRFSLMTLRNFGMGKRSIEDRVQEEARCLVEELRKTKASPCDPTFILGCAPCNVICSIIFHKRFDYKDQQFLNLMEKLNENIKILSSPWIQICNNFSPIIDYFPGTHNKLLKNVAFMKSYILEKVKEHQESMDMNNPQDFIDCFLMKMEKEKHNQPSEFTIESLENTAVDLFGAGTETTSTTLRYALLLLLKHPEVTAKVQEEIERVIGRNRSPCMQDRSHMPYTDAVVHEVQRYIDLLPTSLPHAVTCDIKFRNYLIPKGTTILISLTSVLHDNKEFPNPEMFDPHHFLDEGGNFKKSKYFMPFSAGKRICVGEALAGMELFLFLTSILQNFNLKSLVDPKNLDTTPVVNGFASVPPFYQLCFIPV
CYP2C19 inh – blockers of cytochrome P450 2C19 activity – biochemical, luminescence, ADME assay, primary screen; P33261; CYP2C19 Supersomes, luciferin-H EGE luminescence, 30 min; inhibition, % at 5 µM; 96,000 tested, 21% active; AID 778, 2007;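 active = CYP2C19 inhibition above a set limit at 5 µM in the primary screen, cut at about 50% in these data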
CYP2C9 activ – human CYP2C9 activators, primary screen, biochemical, luminescence. 96,000 tested, 1.4% active. recombinant CYP2C9, luciferin-H conversion; stronger effect = higher value; factor 1 = untreated enzyme, 0 = blocked. activation factor at 5 µM. Cytochrome P450 2C9 (Homo sapiens), P11712. AID 1024, 2008;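 active = activation factor of 2 or more for CYP2C9 at a 5 µM dose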
Each line names hits and unclear results; the compound was inactive in the other large screens. Only some compounds are listed: those with a hit (about 31% of all), similar ones and a draw of the others.

CC(C)(C)c1nnc2sc(SCCN3C(=O)c4ccccc4C3=O)nn2c1=O	none
COc1ccc(N(C(=O)c2ccc(Cl)cc2)C2=CC3CCC(C2)N3C)cc1 (configuration not stated)	none
COc1ccc2oc(=O)c(NC(=O)C3CCCCC3)cc2c1	none
COc1ccc(C2C(C#N)=C(/N=C/N3CCN(C)CC3)OC3=C2C(=O)CC(C)(C)C3)cc1 (configuration not stated)	CYP2C9 inhib 53, CYP2C19 inh 51
COc1ccc(C(=O)NCC(=O)OCC(=O)N2CC(C)CC(C)C2)cc1 (configuration not stated)	CYP2C9 inhib 66
CCC(C)N(C(=O)CSc1nc(-c2ccccc2)cs1)C1CCS(=O)(=O)C1 (configuration not stated)	CYP2C9 activ 2.5
COc1cc(C(=O)N2CCC(NC(=O)C(Cc3ccccc3)NC(C)=O)CC2)cc(OC)c1OC (configuration not stated)	none
CC(=O)c1c(C)[nH]c(C(=O)N2CCN(c3ccc(F)cc3)CC2)c1C	CYP2C19 inh 71.1
O=C(c1cccc(Cl)c1)N1CCN(Cc2ccccc2F)CC1	CYP2C9 inhib 79, CYP2C19 inh 97
COCCOC(=O)C1=C(C)OC(N)=C(C#N)C1c1ccc2c(c1)OCO2 (configuration not stated)	CYP2C9 inhib 67.9, CYP2C19 inh 80.4
NC(=O)c1c(NC(=O)CSc2nnc(Cc3ccccc3)n2Cc2ccco2)sc2c1CCC2	CYP2C9 inhib 64
Cc1ccc(C)c(S(=O)(=O)N2CCN(CC(=O)NC(=O)NCc3ccccc3)CC2)c1	CYP2C9 activ 2.2
O=S(=O)(NCCc1csc(-c2cccnc2)n1)c1cccs1	CYP2C9 inhib 66, CYP2C19 inh 94
Cc1cc(NC(c2ccc(Cl)cc2)c2ccc3cccnc3c2O)no1 (configuration not stated)	PLAP act 2
COc1ccc(OC)c(C(c2nnnn2C2CCCC2)N2CCN(c3ccc(F)cc3)CC2)c1 (configuration not stated)	CYP2C9 inhib 63, CYP2C19 inh 81
CCN1CCN(S(=O)(=O)c2ccc3c(c2)OCCO3)CC1	none
Cc1cc(=O)[nH]c(SCC(=O)Nc2nc(-c3ccccc3)cs2)n1	CYP2C9 inhib 60
CCOC(=O)C1CCN(C(C(=O)Nc2ccc3c(c2)OCCO3)c2ccccc2)CC1 (configuration not stated)	CYP2C9 inhib 89
COC(=O)c1ccc(N2C(=O)CC(Sc3n[nH]c(C)n3)C2=O)cc1 (configuration not stated)	none
Cc1ccc(-c2nnn(CC(=O)Nc3ccccc3N3CCOCC3)n2)cc1	CYP2C9 inhib 78.8
O=C(c1ccco1)N1CCN(c2ncnc3c2[nH]c2ccc(Br)cc23)CC1	CYP2C9 inhib 90, CYP2C19 inh 96
COc1ccc(CN2CCn3ncc(C(=O)Nc4cc(C)cc(C)c4)c3C2=O)cc1	none
Cc1[nH]nc2c1C(c1cccc(OC(=O)N3CCOCC3)c1)C(C#N)=C(N)O2 (configuration not stated)	none
Cc1ccc(NC(=O)COS(=O)c2ccc(C)cc2)cc1 (configuration not stated)	none
Cc1[nH]c2c(ccc3ccccc32)c1C1C(CCN)C1(C)C (configuration not stated)	none
COc1ccc(S(=O)(=O)N(CC(=O)N2CCN(C)CC2)c2ccccc2)cc1OC	none
COc1cc(C(=O)NCc2nnc(SCC(=O)NCc3ccccc3)o2)cc(OC)c1OC	none
CCCCCCC1CC(CSC(=N)N)OC1=O (configuration not stated)	CYP2C19 inh 79
NC(=O)CSc1oc(-c2ccc(F)cc2)nc1S(=O)(=O)c1ccccc1	CYP2C19 inh 85.2
CSC1=NCCN1C(=O)c1ccco1	none
COc1cccc(C(=O)CSc2nnc(-c3ccco3)n2CC2CCCO2)c1 (configuration not stated)	CYP2C19 inh 67.0
O=C(CN1CCN(Cc2ccccc2)CC1)NC(=O)NCc1ccco1	none
Cc1ccc(Oc2ccc(Cl)cc2NC(=O)c2cnccn2)cc1	CYP2C9 inhib 55.8
O=C(c1ccc(F)cc1)N1CCN(C(=O)c2cccnc2)CC1	none
Cc1cc(S(=O)(=O)N2CCN(c3ccccc3C)CC2)ccc1F	CYP2C9 inhib 95.2, CYP2C19 inh 97.3
Cc1ccc(N(CC(=O)NCc2ccco2)S(=O)(=O)c2ccccc2)cc1	CYP2C9 inhib 91.6, CYP2C19 inh 93.9
Cn1c(N2CCCCC2)nc2c1c(=O)n(Cc1cccc(Br)c1)c(=O)n2C	none
COc1cccc(CN2CCN(c3ncccn3)CC2)c1	CYP2C19 inh 56
COC(=O)CSc1nc(-c2ccc(C)cc2)c2c(c1C#N)CCCC2	CYP2C9 inhib 55.1
CCC(=O)N1CCc2cc(Br)cc(S(=O)(=O)NCC3CCCN3CC)c21 (configuration not stated)	none
CCCCOC(=O)C1=C(C)NC2=C(C(=O)CCC2)C1c1cc(OC)ccc1OC (configuration not stated)	CYP2C9 inhib 84.7, CYP2C19 inh 62.7
CSCC[C@H](NC(=O)CCn1nnc2ccccc2c1=O)C(=O)O	none
Cn1c(CCNC(=O)c2ccc(Cl)c(Cl)c2)nnc1SCc1ccc(Cl)c(Cl)c1	none
O=c1ccc2cc(S(=O)(=O)N3CCN(c4cc(Cl)ccc4Cl)CC3)ccc2o1	CYP2C9 inhib 87.7, CYP2C19 inh 74.1
COCCNC(=O)C(C)OC(=O)c1cc2occc2n1C (configuration not stated)	CYP2C9 inhib 79.7
CCn1cnc2sc(C)c(C)c2c1=O	none
Cc1cnc(C(=O)OCC(=O)NC(C)C)cn1	none
CCN(CC)S(=O)(=O)c1cccc(-c2nnc(SCC(=O)c3ccc(Cl)s3)n2C)c1	CYP2C9 inhib 88.7, CYP2C19 inh 70.9
CCOC(=O)CNc1c(-c2ccccc2)nc2ccc(Cl)cn12	CYP2C19 inh 58
CC(=O)Nc1ccc(NC(=O)C(C)OC(=O)CCC(=O)c2ccc(F)cc2)cc1 (configuration not stated)	CYP2C9 inhib 69, CYP2C19 inh 72
CC(C)C(=O)NC(=S)NCC(=O)c1ccccc1	none
COc1ccc(O)c(/C=c2/sc3nc4cc(C)c(C)cc4n3c2=O)c1	none
Cc1c(C(N)=O)c(N)c(C(=O)c2ccccc2)n1-c1ccccc1	none
CCN(C(=O)CSc1ncccc1C(=O)OC(C)C)c1cccc(C)c1	CYP2C19 inh 53.1
Cc1ccc(O)c(C2=NNC(O)(C(F)(F)F)C2)c1 (configuration not stated)	PLAP act 2.2
CSc1n[nH]c(-c2sccc2OCc2ccc(C)cc2)n1	CYP2C9 inhib 58, CYP2C19 inh 83
CN(c1ccc(OCC(=O)N2CCC(C(N)=O)CC2)cc1)S(=O)(=O)c1cccs1	none
COc1cc(/C=N/n2cnnc2)ccc1OCCSc1ccc(C)cc1	CYP2C9 inhib 54, CYP2C19 inh 80
Cc1ccccc1-c1coc2cc(O)ccc2c1=O	CYP2C9 activ 2.5
CCC1(C)Cc2c(sc3nc(NN)n(C)c(=O)c23)CO1 (configuration not stated)	PLAP act 2, CYP2C9 inhib 94, CYP2C19 inh 99

Compound activity (PubChem BioAssay)
